HT1080 IDH1KD tx: qHTS for induction of synthetic lethality in tumor cells producing 2HG: qHTS for the HT-1080-IDH1KD cell line; Potency, µM (top dose mostly 46.1 µM), hits mostly cytotoxic; HT-1080 IDH1 knockdown viability, ATP luminescence, 48 h; 2% of 360,000 active
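Using the IDH1-knockdown HT-1080 line run in the same batch and compound series as the NT line, viability after 48 h at 37 °C was determined by CellTiter-Glo luminescence and expressed as % activity.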
IL-1B inflam inh: qHTS for Inhibitors of Inflammasome Signaling: IL-1-beta AlphaLISA Primary Screen; THP-1 LPS/ATP IL-1B secretion, AlphaLISA, 16 h; hits give low values; activity change, % at 57.5 µM; 4.7% of 360,000 active; in the data active means activity change below about -50%; inconclusive means mostly about -30% to -49%
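THP-1 cells pretreated 1 hr with compounds (up to 57.5 uM final), then stimulated with LPS (250 ng/mL final) plus ATP (1.25 mM final); secreted IL-1B measured by AlphaLISA after 16 hr, decreased signal indicating inhibition.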
DT40 TDP1 CPT: qHTS for Inhibitors of human tyrosyl-DNA phosphodiesterase 1 (TDP1): qHTS in cells in presence of CPT; chicken DT40 Tdp1-/-;hTDP1 cells + 20 nM CPT, ATP luminescence, 48 h; Potency, µM (highest dose often 46.2 µM), usual class: inhibitors; 12% of 420,000 active; further: nearly all actives have a fitted effect of over 55% in size
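Chicken DT40 Tdp1-/- cells complemented with human TDP1, 400 cells/well, exposed to compounds plus 20 nM camptothecin for at least 48 h at 37 C; viability read as ATP content by CellTiter-Glo luminescence.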
HT1080NT lethal: qHTS for induction of synthetic lethality in tumor cells producing 2HG: qHTS for the HT-1080-NT fibrosarcoma cell line; HT-1080-NT fibrosarcoma viability, CellTiter-Glo ATP luminescence, 48 h; Potency, µM (titrated, usually from 46.1 µM), hits mostly cytotoxic; 1.6% of 360,000 active;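 further: NT is the 2HG producing partner of a matched IDH1 knockdown line; nearly all actives have a fitted effect of over 55% in size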
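HT-1080-NT; 750 cells/well; 5% FBS RPMI; 48 h compound, 37 degrees C; CellTiter-Glo luminescence; curve fitting and curve-class assignment.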
DT40 TDP1 no CPT: qHTS for Inhibitors of human tyrosyl-DNA phosphodiesterase 1 (TDP1): qHTS in cells in absence of CPT; DT40 Tdp1-/- hTDP1 cells, no CPT, ATP luminescence, 48 h; Potency, µM (highest dose often 46.2 µM), usual class: inhibitors; 15% of 420,000 active; further: nearly all actives have a fitted effect of over 55% in size
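A cellular qHTS used chicken DT40 cells lacking endogenous Tdp1 but carrying stably transfected human TDP1. Compounds were applied without camptothecin, and cell growth kinetics were judged by ATP-dependent luminescence after ≥48 hr.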
Hits are given with their value; 0 = inactive; ? = inconclusive; - = no result shown. This is a sample that favours compounds with a hit; in the whole collection about 19% have one here. Unless noted, the call rests on the fitted dose curve; in most records, active means well fitted curve in the direction sought with a large enough effect; inconclusive means small, poorly fitted or top-dose-only effect, or another doubt; inactive means no such curve, though single readings can be large; an effect the other way counts as inactive or inconclusive.

SMILES | HT1080 IDH1KD tx | IL-1B inflam inh | DT40 TDP1 CPT | HT1080NT lethal | DT40 TDP1 no CPT
CC(=O)Nc1ccc(NC2=Nc3ccccc3N3C2=Nc2c(c(C)nn2-c2ccccc2)C3c2ccccc2)cc1 (stereo unspecified) | 0 | 0 | 2.6µM | 0 | 2.3µM
O=C(NCCCN1CCCCC1)c1sc2ncccc2c1-n1cccc1 | - | - | 0 | - | 0
CCOCCc1nn2c(=O)cc(COC(=O)c3ccc(NC(=O)c4cccs4)cc3)nc2s1 | - | - | 0 | - | ?
O=C(NC1CCCCC1)c1cnn2c(C(F)(F)F)cc(-c3ccco3)nc12 | ? | 0 | 23µM | ? | ?
NCC(=O)NCC(=O)NC[C@H]1O[C@@H](n2cnc3c(N)ncnc32)[C@H](O)[C@@H]1O | 0 | 0 | 0 | 0 | 0
Cc1cccc(N2C(=O)N(Cc3cc(=O)n4ccccc4n3)c3ccccc3S2(=O)=O)c1 | - | - | ? | - | 26µM
Cc1cc(C)c(-c2c(O)c3cnn(-c4ccccc4)c3[nH]c2=O)c(C)c1 | 0 | 0 | 0 | 0 | 0
CCN(CC)S(=O)(=O)c1ccc(N2CCOCC2)c(NC(=O)c2ccccc2F)c1 | 0 | 0 | ? | 0 | ?
O=C(Nc1ccccc1)Nc1ccc2c(c1)CCC2 | 0 | ? | 0 | 0 | 0
Cc1ccc(NC(=O)CCc2c[nH]c3ccccc23)nc1 | ? | 0 | 2.6µM | ? | 2.6µM
Cn1c(CSCc2ccc(Cl)c(Cl)c2)nnc1SCC(=O)Nc1nccs1 | 0 | 0 | 26µM | 0 | 18µM
COc1ccc(-c2nc3scc(CCNS(=O)(=O)c4ccc(F)cc4C)n3n2)cc1 | - | - | 16.4µM | - | 16.4µM
O=C(NNC(=O)c1ccc(S(=O)(=O)N2CCCC2)cc1)c1ccc(Br)cc1 | 0 | 0 | 0 | 0 | 0
CCNc1nc(NC(C)C)nc(Oc2ccc(=O)n(C)n2)n1 | 0 | 0 | 0 | 0 | 0
O=C(/C=C/c1ccc(F)cc1)NC(=S)NNC(=O)c1cnccn1 | 0 | 0 | 3.66µM | 0 | 3.26µM
CC(=O)Nc1ccc(C(=O)N/C(=C/c2ccccc2)C(=O)NCc2ccco2)cc1 | 0 | 0 | 0 | 0 | 0
Cc1cc(C)nc(NNC2=CC(=[N+]3CCCCC3)CC(C)(C)C2)n1 | 0 | 0 | 0 | 0 | 14.6µM
CCCc1ccc(C(=O)NNc2ccc(F)cc2)cc1 | 7.3µM | 0 | 0 | 4.1µM | 0
COc1ccc(/C=N/NC(=O)c2c(C)nc3ccc(Cl)cn23)cc1OC | 0 | 0 | 12µM | ? | 8.2µM
Cc1ccc(NC(=O)c2cc(C(=O)Nc3ccc(C)cc3)n(C)n2)cc1 | 0 | 0 | 0 | ? | 0
Nc1ncc(S(=O)(=O)N2CCN(c3ccccc3)CC2)cn1 | - | - | 0 | - | 0
CC(=O)c1c(C)[nH]c(C(=O)OCC(=O)N2CCN(c3ccccc3)CC2)c1C | 0 | 0 | 0 | 0 | 0
CN(C)c1ccc(/C=N/N2CCN(Cc3ccccc3Cl)CC2)cc1 | 0 | 0 | 0 | 0 | 0
CSc1ccc(CN2CCN(C(=O)c3ccc([N+](=O)[O-])cc3)CC2)cc1 | ? | 0 | ? | 0 | 21µM
Cc1c(NC(=O)C(C)OC(=O)CCc2ccccc2)c(=O)n(-c2ccccc2)n1C (stereo unspecified) | 0 | 0 | 0 | 0 | 0
SMILES | HT1080 IDH1KD tx | IL-1B inflam inh | DT40 TDP1 CPT | HT1080NT lethal | DT40 TDP1 no CPT
CC(C)c1nc(N2CCN(C(=O)c3ccco3)CC2)c(C#N)c2c1COC(C)(C)C2 | ? | ? | 15µM | ? | 21µM
CCOC(=O)/C(=C\c1ccccc1)NC(=O)c1ccccc1 | 0 | 0 | 0 | 0 | 0
COc1ccc2[nH]cc(CCNc3cc(-c4ccccc4Cl)ncn3)c2c1 | - | - | ? | - | 3.7µM
O=C(NCc1cccs1)c1cc(S(=O)(=O)N2CCOCC2)c(Cl)cc1Cl | 0 | 0 | 0 | 0 | 0
CCC1(C)Cc2c(sc3c2c(=O)n(C)c2nnc(SCc4ccccc4)n32)CO1 (stereo unspecified) | 0 | 0 | 18µM | 0 | ?
O=C1C(=O)N(C2CCN(C(=O)c3ccc(F)cc3)CC2)CCN1Cc1ccc(F)cc1 | - | - | 0 | - | 0

Screening data as filed in PubChem.
